Measured values reported in PubChem BioAssay (NCI).
About 83,000 compounds went through this panel and 20% of them were active in at least one assay; those are over-represented in the sample as a whole.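 Step 1: grow cells in 96-well plates. Step 2: add test compound at a single concentration. Step 3: incubate 48 h. Step 4: record percent growth.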 Values without a mark were called inactive. Activity calls are given as the source filed them. How the source made its calls: active means growth percent below 10; inactive means the rest.

Assays:
Test in all cases: NCI-60 one-dose screen, 48 h (100 = growth as untreated, 0 = no growth, -100 = all killed)
Details in all cases: 10 µM
[1] = system: NCI-H23 lung
[2] = system: NCI-H226 lung
[3] = system: NCI-H322M lung
[4] = system: HOP-62 NSCLC
[5] = system: NCI-H460 lung
[6] = system: NCI-H522 lung
[7] = system: A549/ATCC NSCLC
[8] = system: 786-0 renal
[9] = system: COLO 205 colon
[10] = system: DU-145 prostate
[11] = system: K-562 leukemia
[12] = system: MALME-3M melanoma
[13] = system: MDA-MB-231 breast
[14] = system: RXF 393 renal
[15] = system: SF-268 CNS
[16] = system: SF-295 CNS
[17] = system: SF-539 CNS
[18] = system: UACC-257 melanoma
[19] = system: M14 melanoma
[20] = system: HCT-15 colon

Row | SMILES | growth [1] [%] | growth [2] [%] | growth [3] | growth [4] | growth [5] | growth [6] | growth [7] | growth [8] | growth [9] | growth [10] | growth [11] | growth [12] | growth [13] | growth [14] | growth [15] | growth [16] | growth [17] | growth [18] [%] | growth [19] | growth [20]
1 | C#Cc1ccc(-n2c(/C=C/c3cc(OC)cc(OC)c3)nc3ncccc3c2=O)cc1 | 89 | 65.8 | 72.5% | 48.6% | 94.6% | 7.88% (active) | 68.4% | 81% | 117% | 93.2% | 75.3% | 83.2% | 53.5% | 64.8% | 65.3% | 75.7% | 87.8% | 66.3 | 81.2% | 82.8%
2 | COc1ccc(-c2nn(-c3cccc(NC(=O)c4cc(C(F)(F)F)cc(C(F)(F)F)c4)c3)cc2-c2ccncc2)cc1Cl | 81.1 | 78.3 | 73.1% | 88.1% | 62.3% | 14.8% | 53.1% | 81.2% | 90.7% | 83.7% | 31.3% | 42.5% | 74% | 62.8% | 72.6% | 53.9% | 67.4% | 62 | 64% | 73.7%
3 | COc1ccc(Nc2cc(C)nc(NCCCNc3ccnc4cc(Cl)ccc34)n2)cc1 | 63.2 | 110 | -3.79% (active) | 18.7% | -4.78% (active) | -74% (active) | -44.7% (active) | -97.7% (active) | -96.3% (active) | 28% | -42.2% (active) | -86.2% (active) | -67.7% (active) | -90.4% (active) | -54.5% (active) | -78.8% (active) | -100% (active) |  | -81.1% (active) | -55.8% (active)
4 | Cc1cc(N(CCCNc2ccnc3cc(Cl)ccc23)Cc2ccc3c(c2)OCO3)nc(N2CCOCC2)n1 | 50.9 | 67.2 | 37.5% | 10.1% | 20.2% | 8.51% (active) | 28.7% | -20.4% (active) | -54% (active) | 38% | -6.17% (active) | -71.4% (active) | 14.4% | -48% (active) | 36.6% | -9.78% (active) | -72.9% (active) |  | -71.1% (active) | 4.7% (active)
5 | COc1ccc(Oc2nc(NC3CCCC3)nc(Sc3ccc(OC)cc3)n2)cc1 | 79.6 | 67.4 | 90.5% | 75.7% | 47.7% | 66.9% | 72.8% | 79.9% | 82.2% | 91.7% | 53.3% | 69.6% | 50.1% | 74.1% | 55.6% | 67.4% | 83.4% | 87.3 | 87.6% | 43.9%
6 | COc1ccc(C2=NN(C(=O)c3ccc(S(C)(=O)=O)cc3)C(c3ccc(OC)c(OC)c3)C2)c(OC)c1 (stereo not given) | 104 | 85.5 | 93.9% | 74.4% | 107% | 86.6% | 91.7% | 99.8% | 111% | 98% | 77.2% | 113% | 95.2% | 105% | 89% | 98.7% | 102% | 92.2 | 103% | 99.4%
7 | CCCCN(CCCC)c1cc(C(=O)CCCCCN)c2ccccc2n1 | 94.5 | 93 | -30.8% (active) | 110% | 31.8% | 76.9% | -31.8% (active) | 38.8% | 17.4% | -81.1% (active) | -67.9% (active) | -74.4% (active) | 78.3% | 82.5% | -58% (active) | -62.3% (active) | 83.6% |  | 14.4% | 60.1%
8 | O=S(=O)(NCCCNc1nccc(-c2c(-c3ccc(F)cc3)nc3sccn23)n1)c1ccc2ccccc2c1 | 66.2 | 57.4 | 49.6% | 81.3% | 22.7% | 46.2% | 28.9% | 55.5% | 10.1% | 46.4% | 3.75% (active) | 50.3% | 34.9% | 66.7% | 40.3% | 43.7% | 85.3% | 56.8 | 47.7% | 35.1%
9 | COc1cc(-c2nc(-c3nnc(-c4ccc(F)c(Cl)c4)o3)c3ccccn23)cc(OC)c1OC | 70.1 | 15.3 | 54.5% | -65.6% (active) | 7.43% (active) | 5.92% (active) | 23.7% | 45.5% | 43.7% | 41% | 52.6% | 13.4% | 57.3% | 40.4% |  | 37.3% | 37% | 40.3 | 70% | 55.4%
10 | NC(=O)CC1(c2ccccc2)CCCCC1 | 103 | 110 | 90.9% | 102% | 104% | 96% | 116% | 97.1% | 103% | 107% | 92.3% | 93.8% | 105% | 114% | 98.5% | 103% | 104% |  | 96% | 101%
11 | Nc1ccc2c(c1)C1(CCC2)NC(=O)NC1=O (stereo not given) | 103 | 92.1 | 103% | 101% | 103% | 98.6% | 99.5% | 100% | 105% | 114% | 95.8% | 101% | 101% | 96.1% | 100% | 108% | 93% |  | 100% | 92.7%
12 | CN1CCC(CNc2cc(C3(C(=O)Nc4cc(C(=O)Nc5ccc(Cl)c(C(F)(F)F)c5)ccc4F)CC3)ncn2)CC1 | 44 | 72.5 | 39.4% | -47.2% (active) | 3.98% (active) | 46.6% | 13.4% | -38.4% (active) | -67.3% (active) | 40.5% | -60.3% (active) | -67.7% (active) | -32.2% (active) | -46.8% (active) | 18.2% | -54.4% (active) | -57.2% (active) |  | -52% (active) | -20.3% (active)
13 | C(CCCC1=NCCO1)CCCC1=NCCO1 | 97.2 | 95.8 | 118% | 107% | 104% | 103% | 101% | 99.1% | 99.5% | 108% | 110% | 106% | 104% | 95.6% | 104% | 101% | 101% | 104 | 109% | 99.3%
14 | O=C1/C(=C\c2cn(C(=O)c3ccc(Cl)cc3)c3ccccc23)c2ccccc2N1C(=O)c1ccc(Cl)cc1 | 83.2 | 89.4 | 98.6% | 61.4% | 86% | 6.02% (active) | 63.3% | 93.7% | 105% | 85.1% | 83.9% | 126% | 81.2% | 83.3% | 77.6% | 102% | 67.3% |  | 79.2% | 65.8%
15 | COc1ccc(-c2nnc(-c3c(-c4ccccc4)nc4ncccn34)o2)cc1OC | 97.2 | 93.2 | 94.2% | 84.6% | 107% | 94.2% | 96% | 102% | 100% | 109% | 88.8% | 121% | 91.3% | 98.3% |  | 101% | 94.5% | 96.7 | 119% | 100%
16 | COc1ccc(-c2nc3ncccn3c2-c2nnc(-c3ccc(F)cc3)o2)cc1 | 98.2 | 96.7 | 101% | 106% | 101% | 106% | 104% | 101% | 113% | 106% | 87.7% | 122% | 88.9% | 111% |  | 97.1% | 94.5% | 105 | 110% | 93.8%
